The values below come from PubChem BioAssay.

Assay [1] is described as follows: E. coli DRC41 culture turbidity changes, primary screen, E. coli filamentation inducer project, strain DRC41, OD650, 48 h (AID 1152).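 Also: E. coli MC1000 strain DRC41 lacking acrAB efflux pump and sulA.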 The note with it: E. coli DRC41 (acrAB sulA), higher = more signal, called active from +8 up or from −8 down.
Assay [2] can be described thus: small-molecule binders of probe aLefty1, primary screen, biochemical, small-molecule microarray, 635/667 nm fluorescence (AID 1153).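 Also: score merges spot fluorescence with signal-to-noise ratio from the scanned slide images.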 The note with it: higher = more signal.
A short description of assay [3]: PSAC antagonists in infected red cells, primary screen, cell-based, P. falciparum Indochina, OD700, 1 h (AID 1154). The settings on record: P. falciparum Indochina infected RBC osmotic lysis, higher = more signal, called active from +8 up or from −8 down.
Assay [4] in a line: PSAC antagonists in infected red cells, primary screen, cell-based, P. falciparum Indochina, OD700, 2 h (AID 1155).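 Also: lysis reports solute entry through the parasite surface anion channel PSAC; channel blockers reduce lysis of infected cells.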 The note with it: P. falciparum Indochina infected erythrocytes, osmotic lysis OD700; higher = more signal, called active from +8 up or from −8 down.
A short description of assay [5]: osmotic lysis modulators in infected erythrocytes, primary screen, PSAC antagonist project, cell-based, P. falciparum Indochina, OD700, 3 h (AID 1156). The settings on record: higher = more signal, called active from +8 up or from −8 down.
Assay [6] in a line: PSAC antagonists in infected red cells, primary screen, cell-based, P. falciparum Indochina, OD700, 18 h (AID 1157). The note with it: P. falciparum Indochina infected erythrocytes, osmotic lysis OD700, 18 h; higher = more signal, called active from +8 up or from −8 down.
Assay [7] is described as follows: modulators of S6 phosphorylation in cells, primary screen, cell-based, A549, cytoblot, luminescence, serum-stimulated (AID 1158).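 Also: serum-stimulated A549 lung adenocarcinoma cells; signal is phosphorylated S6 detected by cytoblot immunostaining with HRP secondary.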 The note with it: A549 phospho-S6 cytoblot, 5 h, higher = more signal.
In assay [8] the target is NADPH oxidase 2 (Homo sapiens) (UniProt P04839). The assay can be described thus: NOX2-dependent H2O2 signal modulators, primary screen, NOX inhibitor project, cell-based, HEK293-NOX2, PMA-stimulated, Amplex Red fluorescence (AID 1159). Also: test concentration not given here. The note with it: 45 min, higher = more signal, called active from +8 up or from −8 down.
NADPH oxidase 2 (Homo sapiens), sequence (P04839 whole entry, looked up): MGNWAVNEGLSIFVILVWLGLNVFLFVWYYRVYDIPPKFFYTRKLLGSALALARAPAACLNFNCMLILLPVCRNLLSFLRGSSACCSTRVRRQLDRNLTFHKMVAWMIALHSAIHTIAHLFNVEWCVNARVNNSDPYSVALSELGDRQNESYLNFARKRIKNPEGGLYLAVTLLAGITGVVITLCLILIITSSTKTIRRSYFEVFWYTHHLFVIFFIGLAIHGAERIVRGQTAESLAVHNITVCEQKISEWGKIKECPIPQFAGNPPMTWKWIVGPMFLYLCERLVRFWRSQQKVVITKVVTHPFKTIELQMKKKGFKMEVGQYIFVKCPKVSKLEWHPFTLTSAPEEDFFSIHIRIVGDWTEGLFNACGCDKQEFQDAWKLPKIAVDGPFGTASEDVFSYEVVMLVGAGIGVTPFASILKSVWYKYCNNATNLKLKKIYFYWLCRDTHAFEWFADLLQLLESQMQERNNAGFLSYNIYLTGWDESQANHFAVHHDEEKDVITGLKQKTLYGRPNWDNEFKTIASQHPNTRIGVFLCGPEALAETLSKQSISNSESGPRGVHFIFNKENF
The target of assay [9] is NADPH oxidase 4 (Homo sapiens) (UniProt Q9NPH5). The assay can be described thus: NOX4-dependent H2O2 signal modulators, primary screen, NOX inhibitor project, cell-based, HEK293-NOX4, tetracycline-induced, Amplex Red fluorescence (AID 1160). The note with it: 45 min, higher = more signal, called active from +8 up or from −8 down.
NADPH oxidase 4 (Homo sapiens), sequence (Q9NPH5 whole entry, looked up): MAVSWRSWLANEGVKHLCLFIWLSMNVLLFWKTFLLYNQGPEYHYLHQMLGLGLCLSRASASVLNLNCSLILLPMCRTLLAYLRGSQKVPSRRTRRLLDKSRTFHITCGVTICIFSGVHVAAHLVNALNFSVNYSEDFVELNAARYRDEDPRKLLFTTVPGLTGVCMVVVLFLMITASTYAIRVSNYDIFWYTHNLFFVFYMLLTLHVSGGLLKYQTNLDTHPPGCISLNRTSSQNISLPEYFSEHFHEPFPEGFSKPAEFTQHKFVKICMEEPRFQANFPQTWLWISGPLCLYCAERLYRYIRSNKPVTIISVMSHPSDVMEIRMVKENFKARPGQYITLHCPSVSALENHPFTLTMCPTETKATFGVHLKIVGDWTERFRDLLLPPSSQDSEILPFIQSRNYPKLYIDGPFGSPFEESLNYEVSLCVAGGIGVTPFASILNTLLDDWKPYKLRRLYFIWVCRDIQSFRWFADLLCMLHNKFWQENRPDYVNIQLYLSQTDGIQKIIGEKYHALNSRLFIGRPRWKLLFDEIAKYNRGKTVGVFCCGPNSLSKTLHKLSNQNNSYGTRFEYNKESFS
In assay [10] the target is NADPH oxidase 5 (Homo sapiens) (UniProt Q96PH1). The assay can be described thus: NOX5-dependent H2O2 signal modulators, primary screen, NOX inhibitor project, cell-based, HEK293-NOX5, Amplex Red fluorescence (AID 1161). The note with it: HEK293-NOX5, ionomycin, 45 min, higher = more signal.
NADPH oxidase 5 (Homo sapiens), sequence (Q96PH1 whole entry, looked up): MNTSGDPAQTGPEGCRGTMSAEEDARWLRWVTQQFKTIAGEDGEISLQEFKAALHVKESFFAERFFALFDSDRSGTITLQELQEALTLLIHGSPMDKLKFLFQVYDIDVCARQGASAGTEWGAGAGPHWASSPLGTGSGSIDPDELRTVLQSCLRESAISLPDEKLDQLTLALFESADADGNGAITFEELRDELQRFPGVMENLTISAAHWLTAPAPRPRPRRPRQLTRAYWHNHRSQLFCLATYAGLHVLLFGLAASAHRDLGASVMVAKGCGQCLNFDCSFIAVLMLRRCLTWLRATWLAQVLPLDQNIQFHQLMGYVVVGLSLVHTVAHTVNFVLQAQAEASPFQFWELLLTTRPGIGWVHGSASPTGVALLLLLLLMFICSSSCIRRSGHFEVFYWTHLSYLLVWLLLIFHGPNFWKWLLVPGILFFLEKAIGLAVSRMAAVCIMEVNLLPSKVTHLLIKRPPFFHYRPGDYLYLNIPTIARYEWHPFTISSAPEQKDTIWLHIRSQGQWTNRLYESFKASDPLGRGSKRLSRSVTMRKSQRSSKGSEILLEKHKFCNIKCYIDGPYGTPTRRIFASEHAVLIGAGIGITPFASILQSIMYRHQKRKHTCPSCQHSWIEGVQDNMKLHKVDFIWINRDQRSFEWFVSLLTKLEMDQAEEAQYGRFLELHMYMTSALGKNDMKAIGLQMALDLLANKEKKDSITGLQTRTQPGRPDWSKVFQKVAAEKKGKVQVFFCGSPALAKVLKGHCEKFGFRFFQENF
The nature of assay [11]: A549 cell viability effects, profiling panel, calcein-AM fluorescence, 48 h, basal (AID 1162). Also: test concentration not given here. The settings on record: higher = more signal.
A short description of assay [12]: adipocyte viability effects, profiling panel, cell-based, 3T3-L1 adipocytes, calcein-AM fluorescence, 48 h, basal (AID 1163). Also: test concentration not given here. The settings on record: 3T3-L1 adipocytes viability, higher = more signal.
Assay [13] can be described thus: HepG2 cell viability effects, profiling panel, calcein-AM fluorescence, 48 h, basal (AID 1164). Also: test concentration not given here. The settings on record: higher = more signal.
Assay [14] in a line: MM1S cell viability effects, profiling panel, calcein-AM fluorescence, 48 h, basal (AID 1165).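 Also: viability of MM1S multiple myeloma cells under basal unstimulated conditions; test concentration not given here.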 The settings on record: higher = more signal.
Assay [15] is described as follows: basal RPMI8226 viability, no added stimulus, profiling panel, cell-based, calcein-AM fluorescence, 48 h, PK04 Diversity Set (AID 1166).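 Also: cells grown under basal conditions without added stimulus; test concentration not given here.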 The note with it: RPMI8226 myeloma viability, higher = more signal.
Assay [16] in a line: basal HepG2 mitochondrial membrane potential changes, profiling panel, cell-based, JC-1 fluorescence, 24 h, 100 nL compound (AID 1167). Also: test concentration not given here. The settings on record: higher = more signal.
Assay [17] can be described thus: basal 3T3-L1 adipocyte mitochondrial potential changes, profiling panel, cell-based, JC-1 fluorescence, 3T3-L1 adipocytes, 24 h, 100 nL compound (AID 1168). Also: test concentration not given here. The note with it: JC-1 mitochondrial fluorescence, higher = more signal, called active from +8 up or from −8 down.
The nature of assay [18]: basal RPMI8226 mitochondrial membrane potential changes, profiling panel, cell-based, JC-1 fluorescence, 24 h, 100 nL compound (AID 1169). Also: test concentration not given here. The settings on record: RPMI8226 myeloma, JC-1 mitochondrial potential fluorescence, higher = more signal.
A short description of assay [19]: basal MM1S mitochondrial membrane potential changes, profiling panel, cell-based, JC-1 fluorescence, 24 h, 100 nL compound (AID 1170). Also: test concentration not given here. The note with it: higher = more signal.
The nature of assay [20]: A549 lung cancer cell viability effects, profiling panel, resazurin fluorescence, 24 h, PK04 Diversity Set (AID 1171). Also: test concentration not given here. The note with it: higher = more signal, called active from +8 up or from −8 down. (Alamar Blue is a resazurin reagent that responds to reducing activity.)

Calls of active or inactive are those of the source.

With `CCCCCCCCCCC(O)C1C=CC2C(=O)N(C)C(=O)C2N1N1CCCCC1` (stereo not given), the z-score in assay [1] is -1.83 (inactive); in assay [3] it was 9.71 (active); in assay [4] it was 2.41 (inactive); in assay [5] it was 2.12 (inactive); in assay [6], 2.2 (inactive); in assay [7], -1.58. Further, the z-score in [8] was 1.18 (inactive); in [9], -1.94 (inactive); in assay [10] it was 2.16; in assay [11], -1.25; in [12] it was -1.6; in assay [13] it was -1.17. The z-score in assay [14] is -3.29; in [15], -3.54; in assay [16] it was -0.235; in assay [17], -1 (inactive); in assay [18] it was -1; in assay [19], -0.517. The z-score in assay [20] is -0.041 (inactive). The compound further displayed a composite z-score in assay [2] of 0.532.
Turning to `COC(=O)[C@@]1(Cc2ccccc2)[C@@H]2[C@@H](CC(=O)[C@H]2CC(=O)C(=O)N(C)C)CN1C(=O)c1ccccc1`, the z-score in assay [1] was -0.655 (inactive); in [3], 2.19 (inactive); in [4], 0.543 (inactive); in assay [5], 0.0132 (inactive); in assay [6] it was 0.738 (inactive); in assay [7], -0.268. Further, the z-score in assay [8] was 0.984 (inactive); in assay [9], 0.766 (inactive); in [10], -0.461; in assay [11] it was 0.258; in assay [12] it was -0.103; in [13], 0.0925. The z-score in assay [14] is -0.822; in assay [15], 0.397; in assay [16], 1.23; in assay [17], -0.239 (inactive); in assay [18], 0.209; in assay [19], -1.31. Besides, in assay [20], the z-score was -0.658 (inactive). In assay [2], the composite z-score was found to be 0.0811.
As for `COC(=O)[C@@]1(Cc2ccc(F)cc2)[C@H]2c3cc(C(=O)N(C)C)n(CCn4cc([N+](=O)[O-])nc4C)c3C[C@H]2CN1C(=O)c1ccccc1`, the z-score in [1] was -2.34 (inactive); in assay [3] it was 0.496 (inactive); in [4] it was 0.288 (inactive); in assay [5], 0.0718 (inactive); in assay [6], 0.544 (inactive); in assay [7], 0.0938. The z-score is 0.762 (inactive) in assay [8]; -0.00316 (inactive) in [9]; -0.683 in assay [10]; -0.771 in assay [11]; -0.417 in assay [12]; 0.346 in assay [13]. Also, the z-score in assay [14] was -0.737; in [15] it was 0.211; in assay [16], 0.443; in assay [17], -0.596 (inactive); in assay [18], 0.0282; in assay [19] it was -0.54. For the same compound, in assay [20], the z-score was -0.792 (inactive). In [2], this compound yielded a composite z-score of 0.0861.
Turning to `COCCOC(=O)N1C(=O)[C@@]2(c3cc(C#Cc4ccc(OC)cc4)ccc31)[C@H](C(=O)Nc1nc3ccccc3s1)[C@H]1C(=O)O[C@H](c3ccccc3)[C@H](c3ccccc3)N1[C@@H]2c1ccccc1OCCO`, the z-score in assay [1] is 2.47 (inactive); in assay [3], 8.82 (active); in [4] it was 0.873 (inactive); in assay [5], 0.953 (inactive); in assay [6] it was 0.514 (inactive); in assay [7], 0.486. Besides, the z-score in assay [8] was 1.13 (inactive); in [9] it was 0.337 (inactive); in assay [10], 1.45; in [11] it was -0.49; in assay [12], 1.31; in assay [13], 0.195. The z-score in [14] was -1.35; in assay [15] it was -0.213; in [16] it was -2.46; in assay [17], 3.66 (inactive); in assay [18] it was -0.678; in assay [19], -0.881. Further, the z-score in [20] was 0.027 (inactive). Besides, in [2], the composite z-score was -0.295.
Regarding `Cc1ccc(S(=O)(=O)N2[C@@H](c3ccccc3)C(C(=O)O)=CC[C@H]2c2ccc(C#N)cc2)cc1`, the z-score in assay [1] was -1.22 (inactive); in [3], 4.02 (inactive); in assay [4], 1.42 (inactive); in assay [5] it was 1.6 (inactive); in assay [6], 0.559 (inactive); in [7] it was -0.316. Moreover, the z-score in assay [8] is -0.229 (inactive); in assay [9], -1.62 (inactive); in [10] it was -1.54; in assay [11], -0.283; in assay [12], -0.287; in assay [13], -0.187. In addition, the z-score in [14] was -0.44; in [15] it was -0.471; in assay [16] it was -0.556; in assay [17], -0.633 (inactive); in [18], -0.748; in assay [19], 0.226. Further, the z-score in assay [20] was -0.748 (inactive). For the same compound, the composite z-score in assay [2] was 0.114.
Take `COc1ccc(CC[C@H](O)c2cccc(OCC(=O)OC(C)(C)C)c2)cc1`: the z-score is -0.636 (inactive) in assay [1]; 22.8 (active) in [3]; 6.97 (inactive) in assay [4]; 0.597 (inactive) in assay [5]; 0.794 (inactive) in assay [6]; 0.118 in [7]. Also, the z-score in assay [8] is -2.52 (inactive); in assay [9], -0.941 (inactive); in assay [10] it was -4.03; in assay [11], -1.42; in [12], 0.71; in assay [13] it was -2.12. Further, the z-score was -2.52 in assay [14]; -1.31 in [15]; -2.71 in [16]; 1.69 (inactive) in assay [17]; -0.84 in assay [18]; -0.835 in assay [19]. The z-score in assay [20] is 0.41 (inactive). The compound further displayed a composite z-score in assay [2] of 0.163.
Take `CCCCNC(=O)c1ccc(C#C[Si](C)(C)C)c(OC(C)=O)c1`: the z-score in assay [1] is 0.151 (inactive); in assay [3], 12.3 (active); in assay [4] it was 1.64 (inactive); in assay [5], 1.67 (inactive); in assay [6] it was 0.672 (inactive); in assay [7], 0.726. Besides, the z-score was 1.8 (inactive) in [8]; 0.194 (inactive) in [9]; 0.0648 in assay [10]; -0.507 in [11]; 0.477 in [12]; -0.484 in [13]. Also, the z-score in [14] was 0.131; in [15] it was -1.13; in assay [16], -1.12; in [17], -0.538 (inactive); in assay [18], -0.215; in assay [19], -0.601. The z-score in assay [20] is -0.389 (inactive). In assay [2], this compound displayed a composite z-score of -0.0032.
Consider `[N-]=[N+]=NCc1ccccc1C[C@@]1(C(=O)O)N=C(c2ccc(OCCCO)cc2)O[C@@H]1c1ccccc1CN=[N+]=[N-]`, for which the z-score is 0.583 (inactive) in assay [1]; 22.1 (active) in assay [3]; 4.92 (inactive) in assay [4]; -0.995 (inactive) in [5]; -0.336 (inactive) in assay [6]; 1.03 in assay [7]. Besides, the z-score in [8] is 0.887 (inactive); in assay [9] it was 1.54 (inactive); in [10], 2.03; in [11] it was 0.737; in [12], 0.2; in assay [13] it was 0.0664. In addition, the z-score in [14] is -0.274; in assay [15], -2.21; in assay [16], -0.168; in assay [17] it was -0.186 (inactive); in assay [18], -0.477; in assay [19], -0.824. In addition, the z-score in assay [20] was 0.855 (inactive). For the same compound, in [2], the composite z-score stood at 0.313.
